Hits are enriched below; roughly 7.5% of the tested compounds scored in any of these assays.
Luc counter: Kinase-Glo luciferase inhibition (counter-screen); Kinase-Glo luciferase, ATP luminescence, 8 min; Potency, µM (doses to about 38.3 µM), for the others: at the highest dose activity change, negative = inhibition, hits mostly inhibitors; Q27757; actives 0.28% (n = 200,000); also: % is scaled to controls: 0 for no effect and ±100 for the full control effect; nearly all actives have a fitted effect of over 60% in size
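Luminescence was the read-out, taken after 8-minute incubation at ambient temperature. Luciferase turned over luciferin with 10 uM ATP in imidazole pH 7.2 buffer containing KCl, MgCl2, Tween 20 and BSA.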
ELG1 genotoxic: induces genotoxicity in HEK293T cells with luciferase-tagged ELG1. HEK293T ELG1-luciferase reporter, luminescence, 16 h. AID 504466. actives 1.3% (n = 330,000). Potency, µM (titrated, usually from 46 µM), for the others: top-dose activity change, positive = activation, usual class: activators; also: % of control where 0% means no effect; nearly all actives have a fitted effect of over 60% in size
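HEK293T cells expressing luciferase-tagged ELG1 were exposed to compound or DMSO vehicle for 16 hr at 37 °C and 5% CO2. Luciferase activity was then measured with ONE-Glo after 30 min at room temperature.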
SMN2 splice up: increases expression of the SMN2 splice variant; HEK293 SMN2-luciferase splicing reporter, luminescence, 30-36 h; actives 2.8% (n = 210,000); Potency, µM (doses to about 46.1 µM), for inactives: at the highest dose activity change, positive = activation, usual class: activators; AID 1458; also: % of control where 0% means no effect; nearly all actives have a fitted effect of over 55% in size
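HEK293 cells carry an SMN2 minigene-luciferase reporter in which exon 7 inclusion puts luciferase in frame. Cells were seeded at 2000 cells/well, attached for 10-12 hours, then exposed to compounds for 30-36 hours at 37C before ONE-Glo luminescence.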
NPC1 promoter act: NPC1 promoter activation; actives 2.4% (n = 320,000); Huh7 NPC1 promoter luciferase reporter, 24 h; Potency, µM (titrated, usually from 9.22 µM), inactives show top-dose activation, hits mostly activators; AID 485313; also: % of control where 0% means no effect; nearly all actives have a fitted effect of over 60% in size
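Stably transfected Huh7 (NPC1 promoter→luciferase), 1500 cells/well in Opti-MEM + 10% FBS, 2 h settle, then compound 24 h at 37 °C. Luminescence after 10 min with Amplite reagent.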
FLuc modulator: counter-screen for miR-21 project: firefly luciferase inhibitors or activators | purified FLuc, Km substrates, luminescence inhibition | AID 588342 | Potency, µM (highest dose often 57.5 µM), for inactives: at the top dose activity change, negative = inhibition, actives largely listed as inhibitors | P08659 | actives 6.9% (n = 360,000);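 also: plate controls were vehicle for no effect and reference inhibitor for full effect; nearly all actives have a fitted effect of over 55% in size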
Target sequence (P08659 whole entry, looked up): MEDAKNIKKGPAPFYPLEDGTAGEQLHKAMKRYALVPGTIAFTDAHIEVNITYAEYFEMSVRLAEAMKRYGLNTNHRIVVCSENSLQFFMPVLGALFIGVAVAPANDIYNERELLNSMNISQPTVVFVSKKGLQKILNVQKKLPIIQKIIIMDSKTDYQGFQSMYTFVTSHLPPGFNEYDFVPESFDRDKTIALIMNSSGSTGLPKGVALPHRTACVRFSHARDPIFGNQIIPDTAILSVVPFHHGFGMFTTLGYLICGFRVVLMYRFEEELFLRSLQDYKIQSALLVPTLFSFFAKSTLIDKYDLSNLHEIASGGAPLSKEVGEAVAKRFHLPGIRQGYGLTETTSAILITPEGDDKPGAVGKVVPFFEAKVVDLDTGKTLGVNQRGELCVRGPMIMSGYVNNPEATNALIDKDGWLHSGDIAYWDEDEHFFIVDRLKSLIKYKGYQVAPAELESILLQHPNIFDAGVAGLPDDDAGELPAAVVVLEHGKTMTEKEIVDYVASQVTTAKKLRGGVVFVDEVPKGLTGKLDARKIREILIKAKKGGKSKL
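Purified P. pyralis luciferase (10nM final) with 10uM D-luciferin and 10uM ATP (Km levels) in 50mM Tris acetate pH 7.5, 10mM Mg acetate, 0.01% Tween-20, 0.05% BSA; qHTS 6-point titration, ~60 µM downward; luminescence read.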
Rab9 promoter act: Rab9 promoter activation; AID 485297; Potency, µM (doses to about 9.22 µM), without a hit: top-dose activation, negative = inhibition, most hits filed as activators; Huh7 Rab9 promoter-luciferase reporter, luminescence, 24 h; actives 2.8% (n = 320,000); also: % of control where 0% means no effect; nearly all actives have a fitted effect of over 60% in size
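Steps: seed 1500 Huh7 Rab9-luc cells per well, rest 2 h at 37 °C; add compound in DMSO; incubate 24 h; add luciferase reagent, 10 min ambient; read luminescence.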
* marks the source's active call; other numbers are inactive results; ? = inconclusive; / = no result given; [ ] = another dose, or the depositor's remark. Calls follow the shape of the dose curve; as a rule, active = well fitted curve in the direction sought with a large enough effect; inconclusive = small, poorly fitted or top-dose-only effect, or another doubt; inactive = no such curve, though single readings can be large; an effect the other way counts as inactive or inconclusive. Potency is read from the fitted curve at half-maximal effect.

SMILES	Luc counter	ELG1 genotoxic	SMN2 splice up	NPC1 promoter act	FLuc modulator	Rab9 promoter act
Cc1ccccc1/C=N/NC(=O)c1cccnc1	/	8%	/	-2%	?	0%
NC(=O)COC(=O)c1c2c(nc3ccccc13)CCCCC2	-1%	-2%	4%	-4%	-3%	-1%
CCOc1ccc(/C=N/NC(=O)Nc2ccccc2)cc1	-8%	7.3µM*	5µM*	?	3µM*	2.2µM*
CCCn1nnnc1SCC(=O)c1ccc2c(c1)OCCO2	-2%	?	3%	?	12µM*	?
Cc1c(Cl)cccc1NC(=O)c1ccco1	/	7%	/	-4%	3%	14%
CS(=O)(=O)c1ccc(NS(=O)(=O)c2ccc(Cl)c(C(=O)NCc3ccco3)c2)cc1	/	-3%	/	0%	2%	2%
COc1cc(/C=N/NC(=O)c2ccc(C)nc2)cc([N+](=O)[O-])c1O	-7%	-2%	2%	0%	21µM*	2%
CN(C)c1ccc(/C=C(\C#N)c2nc3ccccc3c(=O)[nH]2)cc1	/	/	-3%	/	0.3µM*	/
Cc1cccc(CCNC(=O)c2cccc(N3CCCC3=O)c2)c1	/	?	/	1.4µM*	11µM*	2.5µM*
CCCN(C(=O)C1CCN(S(=O)(=O)c2c(C)noc2/C=C/c2ccc(C)cc2)CC1)c1ccccc1F	/	/	/	/	-2%	/
C(=N\Nc1nc2ccccc2[nH]1)/c1ccc2c(c1)OCO2	-1%	?	13µM*	1.6µM*	7.6µM*	2µM*
COc1ccc(-c2nc(C(=O)O)cs2)cc1OC	1%	7%	-10%	12%	?	15%
CCOC(=O)c1noc2ncn(CC(=O)Nc3cccc(C(F)(F)F)c3)c(=O)c12	/	/	/	/	15%	/
COc1ccccc1-c1cc(C(=O)Nc2c(C)nn(Cc3ccc(Cl)cc3)c2C)no1	/	/	-1%	/	-6%	/
CCOC(=O)C1(C)C=C(Nc2cccc(C(=O)O)c2)C(=O)N1c1ccccc1 (stereo not given)	/	/	13µM*	/	24µM*	/
N/C(=N\N=C\c1ccc(O)cc1)c1nonc1N	?	?	16µM*	3.2µM*	11µM*	3.5µM*
Cc1nc2cc(NC(=O)NCCC3=CCCCC3)ccc2o1	0%	15µM*	/	4µM*	12µM*	3.5µM*
COc1ccc(-c2nc(CN3CCN(Cc4ccccc4)CC3)c(C)o2)cc1	/	-6%	/	-3%	-20%	-5%
N/C(=N\OC(=O)CCC1CCCC1)c1ccccn1	-24%	?	?	25%	0.48µM*	23%
Cc1cccc(-c2ccc3ncnc(NCc4cc(C)cs4)c3c2)c1	/	/	/	-3%	4%	-4%
CCn1c(SCc2ccccc2)nnc1-c1nonc1NC(C)=O	/	/	/	/	-7%	/
COc1ccccc1C(=O)COC(=O)/C=C/c1ccccc1	/	20%	/	26%	13µM*	26%
COc1ccc(Cc2nc3ccc(C(=O)NCCc4ccc(OC)c(OC)c4)cc3o2)cc1	/	/	/	/	1%	/
C/C(=N\Nc1ccccn1)c1ccc2c(c1)OCO2	-2%	?	/	?	21µM*	3.2µM*
CC1=NNC(=O)C1CC(=O)N/N=C/C(Br)=C/c1ccccc1 (stereo not given)	/	0%	/	-2%	-5%	-3%
SMILES	Luc counter	ELG1 genotoxic	SMN2 splice up	NPC1 promoter act	FLuc modulator	Rab9 promoter act
COc1cccc(/C=C2/Oc3ccccc3N(CC(=O)NCC3CCCO3)C2=O)c1 (stereo not given)	/	-6%	/	0%	9.5µM*	3%
O=C(N/N=C/c1ccc[nH]1)c1cc2ccccc2cc1O	/	25%	/	9%	6.7µM*	9%
Cc1cc(Nc2cccc(C(=O)O)c2)n2nc(C)nc2n1	/	/	5%	/	-5%	/
COC(=O)C1=C(O)/C(=C\c2ccc(OCC(=O)Nc3ccccc3)cc2)N=C1C	/	3%	/	-2%	24µM*	-2%
Cc1nc(NC(=O)c2ccccc2O)sc1C	/	5.8µM*	/	4µM*	5.4µM*	3.2µM*
CCOc1cc(CN2CCC(n3nccc3NC(=O)C3CC3)CC2)ccc1O	/	-2%	/	4%	-1%	-7%
Fc1ccccc1N1CCN(c2cnc3ccccc3n2)CC1	-3%	/	2.8µM*	/	2.1µM*	/
COc1ccc(NC(=O)CSc2nncn3c2cc2oc(C)cc23)cc1OC	/	/	/	/	-6%	/
COc1ccc(-c2noc(-c3ccccc3C(=O)NCc3ccco3)n2)cc1OC	-6%	-19%	-10%	9%	19µM*	-3%
CC(=O)c1ccc(N=Nc2c(C)[nH]n(-c3ccccc3)c2=O)cc1	/	-2%	/	16%	-15%	13%
CCN(CC)CCn1c(-c2ccccc2)nc2c(NCc3ccccc3)nc(C)nc21	-2%	/	-17%	/	/	/
CCN(CC)c1ccc(/C=N/N2C(=O)c3ccccc3C2=O)c(O)c1	-6%	-4%	?	21%	?	23%
[O-]/[N+](=C/c1ccc(F)cc1)c1ccccc1	-15%	4%	-9%	21%	?	21%
C=CCOc1ccc(-c2n[nH]c(=S)o2)cc1	1%	7%	/	-1%	24µM*	-2%
C=CCN1CCc2c(cc(O)c(O)c2Cl)C(c2cccc(C)c2)C1 (stereo not given)	4%	/	12%	/	/	/
O=C(Nc1cccc(F)c1)c1ccc2ncsc2c1	/	16%	/	2.2µM*	13µM*	3.5µM*
CCCn1c(C)cc(/C=C(\C#N)C(=O)OCC(=O)Nc2ccc(OC)c(Cl)c2)c1C	/	2%	/	-1%	?	11%
COc1ccc(NC(=O)CSCc2cc(=O)c3cc(C)ccc3[nH]2)cc1	/	/	/	/	1%	/
O=C1C(Cl)=C(N2CCOCC2)C(=O)N1CCc1ccccc1	-2%	?	13µM*	13%	19µM*	?
Cc1ccc(NC(=O)c2ccccc2)cc1	-16%	?	14µM*	2µM*	6µM*	2.2µM*
Cc1c(C(=O)Nc2ccc3c(c2)OCO3)oc2ccccc12	/	2.6µM*	/	2µM*	1.9µM*	2.2µM*
Cc1ccc(-c2nn3c(-c4ccc(C)cc4)nnc3c3ccccc23)cc1	/	/	-1%	/	0%	/
CCOc1ccc(C(=O)NCc2nc(-c3ccc(Cl)cc3)no2)cc1OCC	/	/	4%	/	2%	/
Cc1ccc(C(=O)NC2(O)C(=O)c3ccccc3C2=O)cc1C	/	-2%	/	-3%	2.4µM*	-2%
CC(C)c1ccc(Nc2nc3c(S(=O)(=O)c4ccc(Br)cc4)nnn3c3ccsc23)cc1	/	/	/	/	-1%	/
CCOC(=O)c1ccc(NC(=O)Cn2ncc3c(C)n(Cc4ccccc4F)c(C)c3c2=O)cc1	/	/	-7%	/	-14%	/
O=C(Nc1cccc(Cl)c1)c1cnc[nH]1	/	?	11µM*	4µM*	-23%	4.5µM*
Cn1c(NC(=O)/C=C/c2ccccc2)cc(=O)n(C)c1=O	-2%	?	7.9µM*	16%	21µM*	?
